Measurements published in PubChem BioAssay.
Where “and” joins values, the source holds several entries; their conditions need not be identical. Equal values may be shown once.

system: anti-desmoglein-3 scFv antibody binding to human DSG3; test: inhibitors of anti-DSG3 scFv binding to DSG3, pilot screen, biochemical, validation compound set, bead-based, flow cytometry (AID 588368); details: Protein G beads, DSG3-Fc, scFv-GFP binding, at 10 µM, stronger effect = lower value;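 also: signal is the median channel fluorescence of bead-bound GFP antibody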

Binding (% of control), inactive:
COc1cc(C2NCCc3c2[nH]c2ccccc32)ccc1OC(C)C (stereo not given) 104%
O=C(CSCc1ccccc1)NCCCN1CCOCC1 102%
O=C(N1CCCCC1)C1(c2ccccc2)CCOCC1 104%
CCCC(=O)O[C@]1(C(=O)COC(C)=O)CC[C@H]2[C@@H]3C[C@H](F)C4=CC(=O)C=C[C@]4(C)[C@@]3(F)[C@@H](O)C[C@@]21C 105%
O=c1ccc2c(o1)/C(=C/C=C(Cl)Cl)CCC2 101%
COc1cc(Cc2cnc(N)nc2N)cc(OC)c1OC 95.8% and 103%
O=C(CC(NC(=O)OCc1ccccc1)C(=O)O)OCc1ccccc1 (stereo not given) 97.1%
O=c1c(-c2ccccc2)c(O)c2cccc3c2n1CCC3 101%
O=C(O)C1CCN(C(=O)COc2ccc3c4c(c(=O)oc3c2)CCC4)CC1 109%
CCOC(=O)c1cccc(P(C)(C)=O)c1 95.8%
O=C(O)c1cc2cc(F)ccc2[nH]1 97.2%
O=C(O)c1ccccc1C(=O)OCCCCOC(=O)c1ccccc1C(=O)O 92.7%
Cn1nc(-c2ccc(Cl)cc2)nc2c(=O)n(C)c(=O)nc1-2 108%
O=c1[nH]c(=O)n([C@H]2C[C@H](O)[C@@H](CO)O2)cc1C(F)(F)F 100%
COc1ccc(-c2cc(C(=O)N3CCOCC3)c3cc(C)ccc3n2)cc1 104%
Cc1ccc2c(c1)c1c3n2CCCN(Cc2ccccc2)C3CCC1 (stereo not given) 102%
CCCCCCCC(=O)OCC(O)CO (stereo not given) 98.7%
S=C(c1ccc2c(c1)OCO2)N1CCCCC1 99.8%
COc1cc2cc(C)nc(Cc3cccc4ccccc34)c2cc1OC 101%
CCn1cc(C(=O)O)c(=O)c2ccc(C)nc21 108%
c1coc(-c2nnc3n2C2(CCCC2)Cc2ccccc2-3)c1 109%
COc1ccc(Cc2noc(CN(C)CCN3CCc4ccccc4C3)n2)cc1OC 104%
CC1(C)c2ccccc2N2CC(=O)NC21/C=C/c1ccco1 (stereo not given) 107%
CC12CC(c3ccccc3O1)C(C(=O)N1CCOCC1)C(=O)N2 (stereo not given) 103%
O=C1CC(c2ccc(OCCCCCOc3ccc(C4CC(=O)NC4=O)cc3)cc2)C(=O)N1 (stereo not given) 101%
O=c1[nH]c(=O)n(C2CCCO2)cc1F (stereo not given) 110%
NC(N)=NC(=O)Cc1c(Cl)cccc1Cl 98.2%
CCOC(=O)Cn1c(C)cc(=O)c2ccccc21 92.6%
Cc1ccc(C(=O)Nc2ccccc2C(=O)NC(C(=O)O)C(C)C)cc1 (stereo not given) 99.1%
Cc1cc(O)c2/c(=N\N)c(-c3csc(C)n3)coc2c1 99.8%
O=C(CN1C(=O)/C(=C/c2cccc(Br)c2)SC1=S)Nc1cccnc1 99%
COc1ccc2[nH]c(CN3CCN(CC(C)C)C(CCO)C3)c(C)c2c1 (stereo not given) 97.4%
CC[N+](C)(C)c1cccc(O)c1 103%
COc1cccc2c(=O)c(C/C=C(/C)Cl)c(C)[nH]c12 95.7%
O=C(N/N=C/c1ccc([N+](=O)[O-])o1)c1ccc(O)cc1 110%
CC(=O)N1CCn2c3c(c4cc(C)ccc42)CCCC31 (stereo not given) 110%
Cc1ccc(CN2CCN(CCCc3ccccc3)CC2CCO)cc1 (stereo not given) 102%
CCC(C(=O)Nc1ccc2c(c1)OCCO2)c1ccccc1 (stereo not given) 101%
CN(C)CCC=C1c2ccccc2CCc2ccccc21 101%
CN(C)c1ccc(CNCCC(Cc2ccccc2)c2ccco2)cc1 (stereo not given) 105%
